In test [1] the test system is Zika virus NS2B-NS3 protease (unlinked). The test can be described thus: Optimization of GU AMC qHTS for Zika virus inhibitors: Unlinked NS2B-NS3 protease assay (AID 1347151). Also: nearly all actives have a fitted effect of over 80% in size. Also: potency is read from the fitted curve at half-maximal effect. Summed up:
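Unlinked protease (25 nM final); buffer 10 mM Tris-HCl pH 8.0 + 0.01% Tween 20; AMC substrate; 15 min RT, dark; Δfluorescence normalized to no-inhibitor/no-enzyme controls; 4-parameter Hill fit.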

The target in test [2] is Lysine-specific demethylase 5B (Homo sapiens) (UniProt Q9UGL1). The test can be described thus: Optimization screen for KDM5B Histone Demethylases FDH coupled qHTS against the LOPAC library (AID 1347166). Summed up: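 KDM5BDeltaAP (200nM final) preincubated 10 min with compound, then 12.5uM H3K4Me3, 25uM a-ketoglutarate, ascorbate, Fe(II), NAD+ and FDH added; 50mM HEPES pH 7.5, 0.01% Tween-20. NADH fluorescence (340/450 nm) change over 30 min, room temperature.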
Lysine-specific demethylase 5B (Homo sapiens), sequence (Q9UGL1 whole entry, looked up): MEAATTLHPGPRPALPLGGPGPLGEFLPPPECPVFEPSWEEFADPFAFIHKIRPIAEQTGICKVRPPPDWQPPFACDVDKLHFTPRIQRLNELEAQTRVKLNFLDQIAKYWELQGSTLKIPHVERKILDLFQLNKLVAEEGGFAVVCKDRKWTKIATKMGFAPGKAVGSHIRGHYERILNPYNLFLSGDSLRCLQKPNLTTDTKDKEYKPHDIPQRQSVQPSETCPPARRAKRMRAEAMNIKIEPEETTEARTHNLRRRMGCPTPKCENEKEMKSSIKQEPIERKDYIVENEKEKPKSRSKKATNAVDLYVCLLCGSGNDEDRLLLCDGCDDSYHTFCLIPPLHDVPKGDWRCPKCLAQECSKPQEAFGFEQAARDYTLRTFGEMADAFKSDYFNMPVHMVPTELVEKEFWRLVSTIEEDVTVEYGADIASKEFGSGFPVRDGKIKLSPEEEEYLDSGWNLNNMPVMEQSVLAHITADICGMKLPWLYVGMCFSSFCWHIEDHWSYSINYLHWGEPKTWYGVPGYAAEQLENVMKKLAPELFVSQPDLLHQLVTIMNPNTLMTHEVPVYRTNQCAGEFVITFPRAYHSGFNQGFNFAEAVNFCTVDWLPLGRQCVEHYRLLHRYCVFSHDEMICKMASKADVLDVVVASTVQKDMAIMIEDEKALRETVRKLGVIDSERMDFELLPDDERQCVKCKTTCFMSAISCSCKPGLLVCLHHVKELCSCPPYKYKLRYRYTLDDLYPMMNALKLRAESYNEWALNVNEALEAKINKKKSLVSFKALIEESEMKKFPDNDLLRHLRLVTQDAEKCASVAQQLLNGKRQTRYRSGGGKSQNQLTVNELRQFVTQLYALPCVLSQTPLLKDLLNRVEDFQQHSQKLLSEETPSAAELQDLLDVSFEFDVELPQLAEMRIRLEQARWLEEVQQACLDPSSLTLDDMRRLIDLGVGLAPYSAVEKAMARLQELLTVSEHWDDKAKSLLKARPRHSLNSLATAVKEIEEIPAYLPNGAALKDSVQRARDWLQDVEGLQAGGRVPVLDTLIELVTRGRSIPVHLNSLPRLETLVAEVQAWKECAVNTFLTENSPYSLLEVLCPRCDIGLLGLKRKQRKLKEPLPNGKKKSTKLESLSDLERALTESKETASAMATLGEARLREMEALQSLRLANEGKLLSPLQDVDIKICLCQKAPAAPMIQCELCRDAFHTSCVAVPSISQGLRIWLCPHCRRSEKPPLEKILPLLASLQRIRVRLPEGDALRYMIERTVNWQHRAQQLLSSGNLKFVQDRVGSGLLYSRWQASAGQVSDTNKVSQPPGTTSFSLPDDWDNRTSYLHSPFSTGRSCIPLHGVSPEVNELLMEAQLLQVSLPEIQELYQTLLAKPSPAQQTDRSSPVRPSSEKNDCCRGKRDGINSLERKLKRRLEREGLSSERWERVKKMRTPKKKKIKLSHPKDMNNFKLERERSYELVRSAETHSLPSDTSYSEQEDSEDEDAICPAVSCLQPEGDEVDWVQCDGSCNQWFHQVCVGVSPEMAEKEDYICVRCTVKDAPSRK
(Quantitative high-throughput screening tests each substance at several concentrations.)

Test [3] deals with Zika virus NS2B-NS3 protease. The test can be described thus: Primary screen GU AMC qHTS for Zika virus inhibitors (AID 1347154). Also: nearly all actives have a fitted effect of over 70% in size. An outline of the steps:
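Unlinked Zika NS2B hydrophilic domain–NS3 protease complex at 25 nM in 10 mM Tris-HCl pH 8.0, 0.01% Tween 20, with an AMC peptide substrate. Fluorescence change (340/450 nm) over 15 min at room temperature, normalized to controls, fitted to 4-parameter Hill.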

Test [4] concerns Zika virus NS2B-NS3 protease (unlinked complex). The test can be described thus: Confirmatory screen GU AMC qHTS for Zika virus inhibitors (AID 1347153). Also: nearly all actives have a fitted effect of over 70% in size. Summed up: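 Compounds were preincubated 15 min at room temperature with 25 nM noncovalent NS2B-NS3 protease at pH 8.0; AMC substrate added at 10 microM and 15-min fluorescence gain (340/450 nm) converted to percent inhibition, fitted 4-parameter.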

A short description of test [5]: Confirmatory screen NINDS Rhodamine qHTS for Zika virus inhibitors (AID 1347161).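 Also: purified Zika NS2B-NS3 protease with linked NS2B cofactor domain and Rhodamine110 peptide substrate; series mostly up to about 110 µM; nearly all actives have a fitted effect of over 60% in size.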 Summed up:
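Kinetic fluorescence (Ex 480 nm, Em 540 nm) over 15 min with 1.5 microM Rhodamine110 peptide and 25 nM linked protease.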

The nature of test [6]: Vero cells viability qHTS for Zika virus inhibitors (AID 1347167). Summed up:
(§1)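 Cells seeded at 2.5 x 10^5 cells/mL in DMEM with 4% FBS and attached overnight at 37 degrees C, then exposed to compound for 24 to 48 hours. Viability read as ATP content by CellTiter Glo luminescence.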

Test [7] in a line: HepG2 cells viability qHTS for Zika virus inhibitors (AID 1347168). Summed up:
as §1

Test [8] is described as follows: Tertiary RLuc qRT-PCR qHTS assay for Zika virus inhibitors (AID 1347169). Also: top concentration of the series differs between compounds; nearly all actives have a fitted effect of over 55% in size. Summed up: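 Vero, 1,000 cells/well, o/n 37 C; cpd pinned in DMSO; ZIKV-RLuc Cambodian, MOI 1-2, 48-72 h 37 C; live-cell RLuc substrate, lum read at 1-1.5 h.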

Results filed as inconclusive are left out. A call without a number means that no potency is given here. Activity calls are given as the source filed them. Calls follow the shape of the dose curve; as a rule, active = well fitted curve in the direction sought with a large enough effect; inconclusive = small, poorly fitted or top-dose-only effect, or another doubt; inactive = no such curve, though single readings can be large; an effect the other way counts as inactive or inconclusive.

Regarding `CN1CCc2cc(NC(=O)Nc3cccnc3)ccc21`, the Potency result in test [1] was “inactive”. Besides, the compound was called inactive in test [2].
With `CCCCCCCCCCCCCCCCCC(=O)O`, the Potency result in test [3] was “inactive”.
In the case of `CCCCCCCCCCCCCCCCCC(=O)OC(CC(=O)O)C[N+](C)(C)C` (stereo not drawn), the Potency entry in test [1] was “inactive”. In addition, in test [2], the call was inactive.
For `O=[N+]([O-])c1ccc(CSc2ncnc3c2ncn3[C@@H]2O[C@H](CO)[C@@H](O)[C@H]2O)cc1`, in test [1], the Potency entry is “inactive”. Moreover, the call in test [2] was inactive.
For `O=C(O)CC[C@@H](C(=O)O)N1C(=O)c2ccccc2C1=O`, the Potency result in test [1] is “inactive”. The compound was called inactive in test [2].
On to `Nc1nc(Cl)nc2c1ncn2[C@@H]1O[C@H](COP(=O)(O)OP(=O)(O)OP(=O)(O)O)[C@@H](O)[C@H]1O`, for which the Potency entry in test [1] is “inactive”. Besides, the compound was called inactive in test [2].
Turning to `NC(N)=NC(=O)c1nc(Cl)c(N2CCCCCC2)nc1N`, in test [1], the Potency entry is “inactive”. For the same compound, the compound was called inactive in test [2].
With `CCCCCCOc1ccccc1C(N)=O`, the Potency entry in test [3] was “inactive”.
`C=C[C@@H]1CN2CC[C@@H]1C[C@H]2[C@H](O)c1ccnc2ccc(OC)cc12`: the compound was called inactive in test [4] and in test [6]. The Potency result in test [5] was “inactive”.
In the case of `NCC1OC(O[C@H]2[C@H](O)[C@@H](OC3C(O)C(N)CC(N)C3OC3OC(CO)C(O)C(O)C3N)O[C@@H]2CO)C(N)C(O)C1O` (stereo partly drawn), the Potency result in test [1] was “inactive”. The compound was classed as inactive in test [2].
`C=CC(C)=C[C@@]1(C)SC(=O)C(C)=C1O`: the Potency entry in test [1] is “inactive”. Besides, the compound was classed as inactive in test [2].
`CC(C)CC(NP(=O)(O)O[C@@H]1O[C@@H](C)[C@H](O)[C@@H](O)[C@H]1O)C(=O)NC(Cc1c[nH]c2ccccc12)C(=O)O` (stereo partly drawn): the Potency entry in test [1] is “inactive”. Further, the compound was called inactive in test [2].
As to `N=c1ccn2c(n1)O[C@H]1[C@H](O)[C@@H](CO)O[C@H]12`, in test [1], the Potency result was “inactive”. Moreover, the call in test [2] was inactive.
For the compound `NC(=S)c1ccc[n+]([C@@H]2O[C@@H](COP(=O)([O-])OP(=O)(O)OC[C@H]3O[C@@H](n4cnc5c(N)ncnc54)[C@H](OP(=O)(O)O)[C@@H]3O)C(O)C2O)c1` (stereo partly drawn), the Potency entry in test [1] is “inactive”. Further, in test [2], the outcome was inactive.
As for `Brc1c(Br)c(Br)c2n[nH]nc2c1Br`, in test [1], the Potency was 26.7 µM (active). In addition, the result in test [2] was inactive.
In the same order, the values of `CN(C)c1nc(N)c(C(=O)N=C(N)N)nc1Cl` are “inactive” and “inactive”.
For `NC(=S)NCCC[C@H](N)C(=O)O`, the Potency result in test [3] was “inactive”.
For the compound `COc1cc(/C=C/C(=O)CC(=O)/C=C/c2ccc(O)c(OC)c2)ccc1O`, in test [3], the Potency result was “inactive”.
As to `Cc1ccccc1CNc1ncnc2c1ncn2C1OC(CO)C(O)C1O` (stereo not drawn), the Potency result in test [1] and in test [8] was “inactive” each time. Further, the compound was called inactive in test [2], in test [6] and in test [7].

(Values after PubChem BioAssay (NCATS).)
